The results in this text go back to PubChem BioAssay AID1645857 (Buhrlage Lab, Dana-Farber Cancer Institute and Novartis …, 2021).

Out of some 47,000 compounds screened, about 1,400 (3%) were called active. Many of the other results were omitted from the sample, so actives are more common in it than they were. A number with no mark means an inactive call. Rule as the data show it: active = inhibition above about 30%; inactive = the rest.

For the experiment, the target named is Ubiquitin carboxyl-terminal hydrolase 28 (Homo sapiens) (UniProt Q96RU2). In words: blocks human USP28 ubiquitin-rhodamine cleavage (AID 1645857). The conditions noted are these: purified USP28, Ub-rhodamine cleavage fluorescence, 30 min; at 25 µM; stronger effect = higher value.
Chain of Ubiquitin carboxyl-terminal hydrolase 28 (Homo sapiens) (Q96RU2 whole entry, looked up): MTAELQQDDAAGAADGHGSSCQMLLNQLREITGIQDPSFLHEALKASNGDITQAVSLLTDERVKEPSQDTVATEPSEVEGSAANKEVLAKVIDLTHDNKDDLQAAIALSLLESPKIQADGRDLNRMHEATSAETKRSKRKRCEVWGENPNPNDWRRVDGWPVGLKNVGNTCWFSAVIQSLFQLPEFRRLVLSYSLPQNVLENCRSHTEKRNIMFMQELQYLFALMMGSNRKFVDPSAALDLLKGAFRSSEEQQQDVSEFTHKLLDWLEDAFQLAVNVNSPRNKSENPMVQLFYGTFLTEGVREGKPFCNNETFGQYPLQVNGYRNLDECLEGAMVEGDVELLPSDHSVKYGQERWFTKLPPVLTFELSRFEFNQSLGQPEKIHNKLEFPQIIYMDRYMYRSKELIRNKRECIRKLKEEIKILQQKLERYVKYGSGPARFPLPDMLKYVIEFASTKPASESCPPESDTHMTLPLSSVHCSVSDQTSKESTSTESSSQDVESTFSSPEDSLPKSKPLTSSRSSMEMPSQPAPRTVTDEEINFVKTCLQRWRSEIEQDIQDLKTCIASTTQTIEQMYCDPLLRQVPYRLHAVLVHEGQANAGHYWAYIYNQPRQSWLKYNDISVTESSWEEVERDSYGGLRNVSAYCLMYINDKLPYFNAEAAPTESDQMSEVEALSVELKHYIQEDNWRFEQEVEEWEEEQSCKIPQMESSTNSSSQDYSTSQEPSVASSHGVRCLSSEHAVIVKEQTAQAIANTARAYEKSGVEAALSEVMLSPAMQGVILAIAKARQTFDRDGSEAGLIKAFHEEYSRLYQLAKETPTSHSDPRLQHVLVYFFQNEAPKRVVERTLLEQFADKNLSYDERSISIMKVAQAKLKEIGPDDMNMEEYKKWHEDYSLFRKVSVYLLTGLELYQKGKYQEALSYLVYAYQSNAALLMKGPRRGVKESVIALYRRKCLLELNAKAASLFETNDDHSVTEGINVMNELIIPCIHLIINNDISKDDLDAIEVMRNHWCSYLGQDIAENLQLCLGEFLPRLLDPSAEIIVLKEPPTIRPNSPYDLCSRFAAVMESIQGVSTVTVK
By inhibition is commonly meant the drop in the measured response relative to a control, in per cent. As for `O=C1CSC(c2ccc(F)cc2)c2c(-c3ccccc3)nn(-c3ccccc3)c2N1` (stereo not given), the inhibition is 35.2% (active).

For the compound `CC(C)(C)n1cc(C(=O)NCC(=O)Nc2ccc(Br)cc2)cn1`, the inhibition was 1.73%.

As for `COc1cc(N2CC[C@@H]3[C@@H]2CCN3Cc2cccnc2)ncn1`, the inhibition was -13.3%.

In the case of `O=C(CCCn1c(=O)[nH]c2cc(Cl)ccc2c1=O)N1CCC2(CC1)OCCO2`, the inhibition was 15%.

As for `Cc1noc(C)c1CN1CCO[C@H]2C(Cn3cccn3)CC[C@@H]21` (stereo not given in full), the inhibition is -2.14%.
